Consider 83 compounds from PubChem BioAssay AID1159602 (The Scripps Research Institute Molecular Screening Center, 2016).

Out of some 22,000 compounds screened, about 220 (1%) were called active. For the sample, actives were picked, then their nearest neighbours and some compounds at random. Unmarked numbers belong to inactive results. Rule as the data show it: active = inhibition above about 35%; inactive = the rest.

The target in the assay is Mitogen-activated protein kinase kinase kinase 5 (Homo sapiens) (UniProt Q99683). The experiment in a line: blockers of MAP3K5 kinase activity – biochemical, AlphaScreen, primary screen (AID 1159602).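 Also: 0% = median of compound wells and 100% = no enzyme.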 The settings on record: AlphaScreen MKK6 phosphorylation by ASK1, luminescence; at 7.44 µM; hits give high values. Background: In Alpha technology, singlet oxygen from a donor bead excites a nearby acceptor bead.
Chain of Mitogen-activated protein kinase kinase kinase 5 (Homo sapiens) (Q99683 whole entry, looked up): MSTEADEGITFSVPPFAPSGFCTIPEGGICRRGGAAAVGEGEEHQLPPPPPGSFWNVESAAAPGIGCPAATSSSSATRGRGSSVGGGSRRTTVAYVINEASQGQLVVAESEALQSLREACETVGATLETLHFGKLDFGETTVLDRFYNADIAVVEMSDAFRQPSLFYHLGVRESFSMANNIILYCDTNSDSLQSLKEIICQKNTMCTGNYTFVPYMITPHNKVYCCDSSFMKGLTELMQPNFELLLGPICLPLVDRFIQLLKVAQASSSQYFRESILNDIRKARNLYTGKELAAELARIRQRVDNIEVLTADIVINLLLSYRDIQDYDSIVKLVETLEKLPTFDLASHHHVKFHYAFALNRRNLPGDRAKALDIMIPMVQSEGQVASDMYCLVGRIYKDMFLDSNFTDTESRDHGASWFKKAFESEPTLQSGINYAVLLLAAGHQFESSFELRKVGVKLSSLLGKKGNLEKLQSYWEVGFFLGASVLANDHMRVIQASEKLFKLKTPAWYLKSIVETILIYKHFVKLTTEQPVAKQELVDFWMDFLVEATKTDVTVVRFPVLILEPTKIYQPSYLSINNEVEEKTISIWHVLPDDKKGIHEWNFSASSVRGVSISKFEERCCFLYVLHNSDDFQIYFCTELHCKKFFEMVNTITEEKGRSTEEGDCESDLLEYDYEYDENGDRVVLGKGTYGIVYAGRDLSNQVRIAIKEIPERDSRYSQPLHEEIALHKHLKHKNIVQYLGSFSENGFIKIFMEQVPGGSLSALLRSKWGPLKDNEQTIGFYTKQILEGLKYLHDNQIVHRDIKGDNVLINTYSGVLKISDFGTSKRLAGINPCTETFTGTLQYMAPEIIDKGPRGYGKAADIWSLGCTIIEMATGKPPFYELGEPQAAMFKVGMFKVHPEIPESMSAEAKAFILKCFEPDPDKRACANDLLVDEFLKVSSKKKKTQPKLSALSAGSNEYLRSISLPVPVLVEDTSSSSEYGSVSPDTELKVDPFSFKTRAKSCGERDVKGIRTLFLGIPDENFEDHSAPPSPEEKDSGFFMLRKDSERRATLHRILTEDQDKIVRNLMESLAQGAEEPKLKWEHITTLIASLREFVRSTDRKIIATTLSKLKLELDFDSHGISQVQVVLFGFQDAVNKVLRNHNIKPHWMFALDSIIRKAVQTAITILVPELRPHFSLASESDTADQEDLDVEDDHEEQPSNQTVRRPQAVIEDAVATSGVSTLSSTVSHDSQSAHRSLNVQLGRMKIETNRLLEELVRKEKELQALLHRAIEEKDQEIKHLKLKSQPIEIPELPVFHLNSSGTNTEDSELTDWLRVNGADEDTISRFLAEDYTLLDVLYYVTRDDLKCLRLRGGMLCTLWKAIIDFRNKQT
As to `O=C(Nc1ccc(N2CCOCC2)cc1)c1cccc(N2CCC(N3CCOCC3)CC2)n1`, the inhibition (in general, the change of the read-out against control, counted positive when it falls) is 13.2%.
Turning to `c1ccc(CN2CCC(Nc3nc(NCc4ccc5c(c4)OCO5)nc4c3ncn4C3CCCCC3)CC2)cc1`, the inhibition was 24.9%.
The same measure for `COc1cc(NC(=O)c2cnc(-c3ccccc3)s2)cc(OC)c1OC`: 15%; for `Cn1nccc1-c1cc(F)cc(-c2ccnc(Nc3ccc(-n4cnc(N5CCOCC5)n4)cc3)n2)c1`: 21.1%.
`CCCNc1nc(N2CCc3ccccc3C2)nc2c1ncn2-c1ccccc1`: the inhibition is 6.17%.
The same measure for `CN(C)c1cccc(Nc2ncc(C(=O)Nc3ccc4c(c3)OCO4)s2)c1`: 24.2%.
The same measure for `CCCNc1nc(-c2ccc(C(=O)N3CCN(C)CC3)cc2)nc2c1ncn2C(C)C`: -4.93%.
With `COc1cc(-c2cn[nH]c2)ccc1C(=O)NCCc1cccs1` the figure was 15.3%; with `FC(F)(F)c1cccc(CNc2nc(Nc3ccc(N4CCOCC4)cc3)nc3c2ncn3-c2ccsc2)c1`, 41.6% (active); with `CNC(=O)c1cc(F)ccc1Nc1cc(Nc2ccc3c(c2)CCC(=O)N3)ncc1C(F)(F)F`, 2.41%.
`c1cnc(Nc2nc(NC3CC3)c3[nH]cnc3n2)cn1`: the inhibition is -8.13%.
With `Cc1cc(Nc2ccc3c(c2)OCO3)nc(Nc2cccc(N(C)C)c2)n1`, the inhibition is 62.2% (active).
Regarding `Nc1cccc(-c2nc(NCc3nc4ccccc4[nH]3)c3ncn(Cc4ccc(C(F)(F)F)cc4)c3n2)c1`, the inhibition is -18.3%.
With `Cc1cnc(Nc2ccc(N3CCOCC3)cc2)nc1NCc1cccc(C(F)(F)F)c1` the figure was 41.4% (active); with `Nc1nc(Nc2ccc(-n3ccnc3)cc2)cc(NC2CCN(Cc3ccccc3)CC2)n1`, 18.2%.
With `FC(F)(F)c1cccc(CNc2nc(N3CCN(c4ccccn4)CC3)nc3c2ncn3-c2ccsc2)c1` the figure was 40.9% (active); with `O=C(NCc1ccccc1)c1ccnc(Nc2nccc3ccccc23)c1`, -2.15%.
The same measure for `CCCNC(=O)c1csc(Nc2nc3ccccc3n2C)n1`: -7.28%.
As to `CCN(CC)c1nc(NCc2nc3ccccc3[nH]2)nc(N2CCCC2CO)n1` (stereo not drawn), the inhibition is -6.32%.
With `COc1cc2nc(Cl)nc(NC3CC3)c2cc1OC` the figure was -7.49%.
The same measure for `O=C(NCCN1CCOCC1)C1CCN(c2ccc(Nc3ccccc3)nn2)CC1`: 6.22%.
For `c1ccc(OCCNc2cc(NCc3ccc4c(c3)OCO4)ncn2)cc1`, the inhibition is 11.6%.
With `CC(=O)c1cccc(-c2nc3ccc(C(=O)NCCO)cc3s2)c1` the figure was 0.91%; with `O=C(Nc1ccncc1)OC1CCN(C(=O)[C@H](O)COc2ccc(Br)cc2)CC1`, -3.38%.
In the case of `COC(=O)c1cccc(-n2ncc3cc(Nc4ccccc4)ccc32)c1`, the inhibition is -20.5%.
With `CCNc1nc(Nc2cc(OC)c(OC)c(OC)c2)c2ncn(-c3ccsc3)c2n1` the figure was 8.63%; with `FC(F)(F)c1cccc(CNc2ncnc3nc(N4CCC(N5CCOCC5)CC4)[nH]c23)c1`, -8.59%; with `O=C(NC1CC1)c1ccc(-c2nc(C(=O)NCc3cccc(C(F)(F)F)c3)cs2)cc1`, -7.56%.
With `COc1cc(Nc2cc(C(=O)NCc3ccccc3)ccn2)cc(OC)c1OC` the figure was 2.85%; with `FC(F)(F)c1ccc(Cn2cnc3c(Nc4ccc(Oc5ccccc5)cc4)nc(N4CCOCC4)nc32)cc1`, 18%.
Consider `c1ccc(Nc2nccc(Nc3ccc(N4CCOCC4)cc3)n2)cc1`, for which the inhibition was 25.1%.
With `CC(=O)c1cccc(-c2nc3ccc(C(=O)NC4CCN(Cc5ccccc5)CC4)cc3s2)c1`, the inhibition is -0.28%.
The same measure for `CC(C)N(CCNC(=O)c1ccnc(Nc2ccc(C(F)(F)F)cc2)c1)C(C)C`: 7.8%; for `COc1ccc(-c2nc(Nc3cc(OC)c(OC)c(OC)c3)c3ncn(C(C)C)c3n2)cc1`: 9.01%.
With `Cc1[nH]ncc1-c1ccc(NC(=O)CCc2ccccc2)cc1` the figure was 1.62%.
Take `CC(=O)Nc1ccc(Nc2ncnc3c2nc(NCCN2CCOCC2)n3C(C)C)cc1`: the inhibition was -3.14%.
As to `O=C(NCCO)c1ccc2nc(NCCN3CCOCC3)sc2c1`, the inhibition was -9.95%.
Regarding `CC(C)n1cnc2c(NC3CCN(Cc4ccccc4)CC3)nc(NC3CCN(Cc4ccccc4)CC3)nc21`, the inhibition is 8.61%.
With `O=C(NCCOc1ccccc1)c1cnc(Nc2cccnc2)s1` the figure was 4.63%; with `c1ccc(-n2cnc3c(NCCN4CCOCC4)nc(Nc4ccc(-n5ccnc5)cc4)nc32)cc1`, 5.99%; with `CNC(=O)c1cc(F)ccc1Nc1cc(Nc2ccc3nc[nH]c3c2)ncc1C(F)(F)F`, -2.41%.
Take `CCNc1nc(C)cc(Nc2ccc(N3CCOCC3)cc2)n1`: the inhibition was 30.4%.
The same measure for `CCN(CC)C(=O)C1CCCN(c2nccc(NCc3nc4ccccc4[nH]3)n2)C1` (stereo not drawn): 4.76%; for `c1ccc2[nH]c(CNc3ncnc4nc(N5CCC(N6CCOCC6)CC5)[nH]c34)nc2c1`: -21.4%.
The same measure for `CCNc1nc(C(=O)NCc2ccccc2)cs1`: -2.48%; for `COc1ccc(CCNc2cc(C)nc(Nc3cccc(N(C)C)c3)n2)cc1`: 70.9% (active); for `c1cc(-c2cncc(N3CCOCC3)c2)nc(Nc2ccc3c(c2)OCO3)n1`: -4.36%.
The same measure for `COc1cc(Nc2nc(N3CCc4ccccc4C3)nc3c2ncn3-c2ccccc2)cc(OC)c1OC`: 38.8% (active); for `CC(=O)Nc1ccc(NC(=O)c2csc(-c3c(C)nn(C)c3C)n2)cc1`: 11%; for `c1ccc(OCCNc2nc(N3CCC(N4CCOCC4)CC3)nc3c2ncn3-c2ccccc2)cc1`: 8.08%.
On to `Nc1cccc(-c2cncc(C(=O)NCCOc3ccccc3)c2)c1`, for which the inhibition is 1.06%.
The same measure for `COc1ccc(-c2cnc3ccc4ccccc4c3c2)cc1`: -3.77%.
`c1nc(NC2CC2)c2[nH]c(N3CCN(Cc4ccc5c(c4)OCO5)CC3)nc2n1`: the inhibition was -10.7%.
Consider `COc1ccc(CCNc2cc(Nc3cc(OC)c(OC)c(OC)c3)nc(N)n2)cc1`, for which the inhibition was -1.19%.
With `CC(=O)Nc1ccc(Nc2ccnc(N3CCC(N4CCOCC4)CC3)n2)cc1` the figure was -0.1%; with `c1ccc2[nH]c(CNc3ncnc4nc(Nc5ccncn5)[nH]c34)nc2c1`, -8.27%; with `O=C1CCCN1CCCNc1nc(-c2ccccc2)nc2nc[nH]c12`, -3.38%.
As to `CC(C)n1cnc2c(NCc3cccc(C(F)(F)F)c3)nc(Nc3ccc(OC(F)(F)F)cc3)nc21`, the inhibition is -3.35%.
With `COc1nc(Nc2ccccc2)nc(-c2csc3ccccc23)n1` the figure was -2.87%; with `CCCNc1nc(-c2cccc(C(C)=O)c2)ncc1C`, -6.63%.
As for `CCCN1CCN(c2c(Cl)cccc2NC(=O)Nc2ccc(Br)cc2)CC1`, the inhibition is -17.3%.
The same measure for `c1ccc(N2CCN(c3nc(NCc4nc5ccccc5[nH]4)c4ncn(-c5ccsc5)c4n3)CC2)nc1`: -8.09%; for `NC(=O)c1cccc(N2CCCC2CO)n1` (stereo not drawn): 1.37%; for `COc1ccc(CNc2nc(-c3cccc(OC(F)(F)F)c3)nc3c2ncn3C(C)C)cc1`: -11.1%.
The same measure for `NC(=O)c1ccc(-c2ncc(C(=O)NCCOc3ccccc3)s2)cc1`: -1.66%; for `O=C(NC1CC1)c1ccc(-c2nc(NC3CCN(Cc4ccccc4)CC3)c3ncn(C4CCCCC4)c3n2)cc1`: 9.66%.
The same measure for `c1ccc(CNc2nc(Nc3cccnc3)nc3c2ncn3-c2ccccc2)cc1`: 8.4%.
For the compound `COc1cc2nc(NCc3ccc4c(c3)OCO4)nc(Nc3ccc(NC(C)=O)cc3)c2cc1OC`, the inhibition is 18.8%.
For the compound `FC(F)(F)c1cnc(Nc2ccc(N3CCOCC3)cc2)cc1-n1ncc2ccccc21`, the inhibition was -0.62%.
Regarding `COc1ccc(CCNc2cc(-c3ccc(OC)cc3)nc(N)n2)cc1`, the inhibition was -5.04%.
The same measure for `Cc1ccccc1-c1cscc1Nc1cnn(-c2cccc(C(=O)Nc3ccc(N4CCOCC4)cc3)c2)c1`: 37.8% (active); for `CCCNc1cc(NC2CCN(Cc3ccccc3)CC2)nc(N)n1`: 6.95%.
With `COc1ccc(-c2cccc(C(=O)Nc3ccccc3)n2)cn1` the figure was -3.52%.
Turning to `FC(F)(F)c1cccc(CNc2nc(N3CCN(Cc4ccc5c(c4)OCO5)CC3)nc3c2ncn3-c2ccccc2)c1`, the inhibition is 36.7% (active).
With `COc1cc(Nc2nc(Nc3cccc(N(C)C)c3)nc3nc[nH]c23)cc(OC)c1OC` the figure was 27%.
As to `Cc1cnc(N2CCc3ccccc3C2)nc1NCCN(C(C)C)C(C)C`, the inhibition was -16.8%.
With `Cc1ccc(C(=O)N2CCCC(Nc3cccc4cncc(C)c34)C2)cc1F` (stereo not drawn) the figure was -24.3%.
On to `CCN(CC)C(=O)C1CCCN(c2nc3ncnc(NCCN4CCOCC4)c3[nH]2)C1` (stereo not drawn), for which the inhibition is 1.62%.
As for `CC(C)n1c(N2CCOCC2)nc2c(Nc3ccc(Oc4ccccc4)cc3)ncnc21`, the inhibition is -3.94%.
`Nc1nc(NCc2nc3ccccc3[nH]2)cc(N2CCN(Cc3ccc4c(c3)OCO4)CC2)n1`: the inhibition was 1.22%.
The same measure for `CCN(CC)c1nc(NCCc2ccc(O)cc2)nc(Nc2cc(OC)c(OC)c(OC)c2)n1`: 4.75%; for `CCN(CC)c1nc(Nc2cc(OC)c(OC)c(OC)c2)nc(Nc2nc3ccccc3n2C)n1`: 3.84%; for `O=C([C@@H](O)CSc1ccc(Br)cc1)N1CCC(Nc2ccc3[nH]ncc3c2)CC1`: -0.23%.
